# Laboratory results from PubChem BioAssay.
# Records with an inconclusive call do not appear. Calls of active or inactive are those of the source.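 How the source made its calls, unless noted: active means compounds that lower survival of HCT116 colon cancer cells in the luminescence readout, no numeric limit stated; inactive means the rest.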
# Key:
# [1] = stimulators of insulin release from INS-1E, primary screen, cell-based, 5 mM glucose, NPC library (AID 1117329;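 active means compound raises insulin release from rat beta cells at 5 mM glucose, no numeric limit stated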); conditions: rat INS-1E insulin secretion, at 10 µM, stronger effect = higher value
# [2] = growth inhibition of GSK3B-pretreated HCT116 cells – cell-based, CellTiter-Glo, 0.2 to 20 µM (AID 1117336;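 active means compounds lowering colon cancer cell viability after pretreatment blocking the GSK3B kinase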); conditions: HCT116 viability after GSK3B inhibitor, at 20 µM, stronger effect = higher value
# [3] = inhibition of endothelial tube formation, primary screen, imaging, VEGF stimulated, CD31 staining, tube area, NPC library (AID 1117340;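 active means compound that reduces growth-factor-driven endothelial tube area in a mixed cell culture, no cutoff stated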); conditions: VEGF-stimulated ADSC/ECFC co-culture, at 10 µM, stronger effect = higher value
# [4] = GLP1 release stimulators, primary, NCI-H716, NPC library (AID 1117341;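 active means compound raises GLP1 secretion from the human gut endocrine cells, with no numeric limit stated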); conditions: NCI-H716 cells, at 10 µM, stronger effect = higher value
# [5] = HCT116 colon cancer cell growth inhibition, primary screen, CellTiter-Glo luminescence, NPC library (AID 1117342); conditions: at 20 µM (top of the series)
# [6] = reduced SW480 viability measured with CellTiter-Glo, NPC library, primary (AID 1117343;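 active means compounds that lower viability of the colon cancer cells in the luminescence readout, with no numeric limit stated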); conditions: CellTiter-Glo luminescence; at 20 µM (top of the series)
# [7] = NPC library primary testing for decreased DLD-1 cell viability via CellTiter-Glo (AID 1117346;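 active means compounds that lower survival of DLD-1 colon cancer cells in the luminescence readout, no cutoff given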); conditions: DLD-1 viability, CellTiter-Glo luminescence; at 20 µM (top of the series)
# [8] = molecular target: 6-phosphogluconate dehydrogenase, decarboxylating (Homo sapiens) (UniProt P52209); experiment: inhibition of human phosphogluconate dehydrogenase – biochemical, recombinant enzyme, NADPH absorbance, primary screen (AID 1159550;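 active means at least 20% inhibition of 6-phosphogluconate dehydrogenase activity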); conditions: recombinant 6PGD, NADPH absorbance 341 nm; at 10 µM; stronger effect = higher value
# [9] = EMT-state selective cytotoxicity in co-culture – imaging, PC-3E GFP, TEM4-18 mCherry, primary screen (AID 1345086;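 active means compounds killing one labelled cell type while sparing the other, by normalised counts and ratio limits, not self-fluorescent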;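 on all read-outs here: cells exposed to compound for 72 h before imaging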;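 on red/green cell ratio (normalised): normalised mesenchymal count divided by normalised epithelial count so high means epithelial killing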); conditions: PC-3E GFP / TEM4-18 mCherry co-culture, imaging cell counts, at 1 µM; for red/green cell ratio (normalised): actives lie on both sides, counts scaled to control wells, 1 = unselective
# [10] = viability loss in pontine glioma line – cell-based, SU-DIPG-XIII, MIPE4.0, CellTiter-Glo, qHTS, dose response (AID 1347061; cut-off not given, nearly all actives have AC50 up to about 37 µM;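 further: cells exposed to compound for 48 hours before readout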); conditions: CellTiter-Glo ATP luminescence
# [11] = viability loss in pontine glioma line – cell-based, SU-DIPG-IV, MIPE4.0, CellTiter-Glo, qHTS, dose response (AID 1347063; cut-off not given, nearly all actives have AC50 up to about 30 µM;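 further: compound exposure lasted 48 hours before the viability readout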); conditions: CellTiter-Glo ATP luminescence
# [12] = viability loss in pontine glioma line – cell-based, SU-DIPG-XVII, MIPE5.0, CellTiter-Glo, qHTS, dose response (AID 1347060; cut-off not given, nearly all actives have AC50 up to about 26 µM;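 further: cells exposed to compound for 48 hours before viability readout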); conditions: CellTiter-Glo ATP luminescence
# [13] = viability loss in pontine glioma line – cell-based, SU-DIPG-XIII, MIPE5.0, CellTiter-Glo, qHTS, dose response (AID 1347064; cut-off not given, nearly all actives have AC50 up to about 23 µM;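 on AC50: cells exposed to compound for 48 hours before the viability read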); conditions: CellTiter-Glo ATP luminescence
# [14] = viability loss in pontine glioma line – cell-based, JHH-DIPG-1, MIPE4.0, CellTiter-Glo, qHTS, dose response (AID 1347062; cut-off not given, nearly all actives have AC50 up to about 27 µM;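 on AC50: cells exposed to compound for two days before readout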); conditions: JHH-DIPG-1 viability, CellTiter-Glo ATP luminescence
# [15] = measured here: epithelial PC-3E GFP cell survival
# [16] = measured here: mesenchymal TEM4-18 mCherry cell survival
# Sequence of 6-phosphogluconate dehydrogenase, decarboxylating (Homo sapiens) (P52209 whole entry, looked up): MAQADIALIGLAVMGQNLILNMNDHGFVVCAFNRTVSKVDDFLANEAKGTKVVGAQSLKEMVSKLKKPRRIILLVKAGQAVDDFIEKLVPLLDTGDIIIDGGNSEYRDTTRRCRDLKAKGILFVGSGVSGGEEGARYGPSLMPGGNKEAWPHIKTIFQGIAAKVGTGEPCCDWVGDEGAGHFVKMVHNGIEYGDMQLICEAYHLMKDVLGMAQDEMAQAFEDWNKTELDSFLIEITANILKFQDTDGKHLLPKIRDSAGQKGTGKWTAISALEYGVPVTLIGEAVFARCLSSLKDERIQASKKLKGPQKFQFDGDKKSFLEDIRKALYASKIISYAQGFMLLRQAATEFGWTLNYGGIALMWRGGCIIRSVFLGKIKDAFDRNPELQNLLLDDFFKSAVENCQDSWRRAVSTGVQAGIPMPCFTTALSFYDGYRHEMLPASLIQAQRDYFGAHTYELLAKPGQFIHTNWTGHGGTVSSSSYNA
SMILES,insulin secretion stimulation [1],viability decrease [2],tube area decrease [3],GLP1 secretion stimulation [4],inhibition of viability [5],viability decrease (inhibition) [6],viability decrease (inhibition) [7],inhibition [8],red/green cell ratio (normalised) [9],"normalised cell number [9, 15]","normalised cell number [9, 16]",outcome [10],outcome [11],AC50 [12],AC50 [13],outcome [14],outcome [13],AC50 [14],AC50 [11]
CN(C)CCC=C1c2ccccc2C=Cc2ccccc21,15.2% (inactive),-81.6% (inactive),1.5% (inactive),7.9% (inactive),27.1% (inactive),111% (active),7.5% (inactive),-4.48% (inactive),1.06 (inactive),1.13,1.19,inactive,inactive,,,,,,
CC(C)COCC(CN(Cc1ccccc1)c1ccccc1)N1CCCC1 (stereo unspecified),4.8% (inactive),98% (active),32.8% (inactive),4.3% (inactive),105% (active),117% (active),97% (active),1.94% (inactive),1.11 (inactive),1.06,1.18,,,20.9 µM (active),14.8 µM (active),,,,
CCn1cc(C(=O)O)c(=O)c2cc(F)c(N3CCNCC3)nc21,-0.1% (inactive),5.9% (inactive),2.1% (inactive),-2.8% (inactive),-6.97% (inactive),-275% (inactive),-18.4% (inactive),-18.3% (inactive),1.34 (inactive),0.89,1.2,inactive,inactive,,,inactive,,,
O=C(O)c1cccnc1Nc1cccc(C(F)(F)F)c1,-3.1% (inactive),13% (inactive),12.7% (inactive),0.6% (inactive),-5.9% (inactive),60% (active),28.2% (inactive),12.6% (inactive),0.93 (inactive),1.08,1,inactive,inactive,,,inactive,,,
NCCCCCC(=O)O,-1.3% (inactive),-23% (inactive),15.9% (inactive),1.1% (inactive),-10.8% (inactive),9.9% (inactive),-9.4% (inactive),11.8% (inactive),0.92 (inactive),1.31,1.21,inactive,inactive,,,inactive,inactive,,
COc1ccc2c(c1)c(CC(=O)OCC(=O)O)c(C)n2C(=O)c1ccc(Cl)cc1,2.2% (inactive),4.9% (inactive),-5.2% (inactive),-2.5% (inactive),12.8% (inactive),33.3% (inactive),0.1% (inactive),-4.54% (inactive),0.77 (inactive),1.18,0.91,inactive,inactive,,,inactive,,,
COc1cnc(NS(=O)(=O)c2ccc(N)cc2)nc1,1.9% (inactive),-21.6% (inactive),-5.6% (inactive),0.5% (inactive),-7.43% (inactive),23.4% (inactive),-14.6% (inactive),-8.19% (inactive),1.15 (inactive),0.87,0.99,,,,,,,2.96 µM (active),
CC(C)(Sc1cc(C(C)(C)C)c(O)c(C(C)(C)C)c1)Sc1cc(C(C)(C)C)c(O)c(C(C)(C)C)c1,3.7% (inactive),-20.3% (inactive),-25% (inactive),0.8% (inactive),1.57% (inactive),9.4% (inactive),37.1% (inactive),6.05% (inactive),1.01 (inactive),1.14,1.16,inactive,inactive,,,inactive,,,
C[C@H]1c2cccc(O)c2C(O)=C2C(=O)[C@]3(O)C(O)=C(C(N)=O)C(=O)[C@@H](N(C)C)[C@@H]3[C@@H](O)[C@@H]21,-0.5% (inactive),92.4% (active),-4.2% (inactive),2.6% (inactive),68.1% (active),61.1% (active),90.9% (active),9.31% (inactive),1.48 (inactive),1.06,1.57,inactive,,,,inactive,,,
OC[C@H]1O[C@@H](Oc2ccc(O)cc2)[C@H](O)[C@@H](O)[C@@H]1O,-0.6% (inactive),-2.2% (inactive),1% (inactive),-2.9% (inactive),-1.8% (inactive),2.3% (active),-10.8% (inactive),17.9% (inactive),1.05 (inactive),1.15,1.21,inactive,inactive,,,inactive,,,
Clc1ccc(C(c2ccccc2Cl)C(Cl)Cl)cc1 (stereo unspecified),1.4% (inactive),46.6% (inactive),6.6% (inactive),15.5% (inactive),88.6% (active),84.4% (active),99.5% (active),5.07% (inactive),0.98 (inactive),1.11,1.08,,,,18.6 µM (active),,,,16.6 µM (active)
CCCN(CCC)C(=O)C(CCC(=O)O)NC(=O)c1ccccc1 (stereo unspecified),1.3% (inactive),-11.7% (inactive),-25.9% (inactive),0.4% (inactive),-4.15% (inactive),-0.1% (inactive),-14.6% (inactive),1.53% (inactive),1.08 (inactive),0.92,1,,,26.3 µM (active),,,inactive,,
Cn1c(=O)c2c(ncn2C)n(C)c1=O,4.3% (inactive),-1.7% (inactive),16.4% (inactive),-0.2% (inactive),-8.8% (inactive),-11.7% (inactive),7.2% (inactive),8.55% (inactive),0.97 (inactive),1.17,1.14,inactive,,,,inactive,inactive,,
